KB-V1 MDR tox = KB-V1 MDR subline cytotoxicity; KB-V1 MDR cells viability, CellTiter-Glo, 72 h; Potency, µM (doses to about 46.1 µM), actives largely listed as cytotoxic; actives 3.4% (n = 400,000); further: nearly all actives have a fitted effect of over 60% in size
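Cytotoxicity toward P-gp-expressing KB-V1 cells was determined as loss of CellTiter-Glo luminescence after 72 h at 37 degrees C. Compounds were tested in quantitative HTS format across a concentration range, with curves fitted to normalized data.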
HT1080 IDH1KD tx = toxicity to HT-1080 IDH1 knockdown cells (counter line); HT-1080 IDH1 knockdown viability, ATP luminescence, 48 h; Potency, µM (titrated, usually from 46.1 µM), most hits filed as cytotoxic; actives 2% (n = 360,000); AID 686971
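Viability of IDH1-knockdown HT-1080 fibrosarcoma cells was assessed by CellTiter-Glo after 48 h at 37 °C with titrated compound; concentration-effect curves were classified by fit quality and response size.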
KB-3-1 tox = kills parental KB-3-1 adenocarcinoma cells; KB-3-1 viability, CellTiter-Glo ATP luminescence, 72 h; Potency, µM (titrated, usually from 46.1 µM), usual class: cytotoxic; actives 1.4% (n = 400,000); further: nearly all actives have a fitted effect of over 60% in size
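Cells are dispensed, compounds pinned in, plates held at 37 °C for 72 h, then CellTiter-Glo is added and luminescence read after 10 minutes. Cell line: parental KB-3-1 in phenol-red-free DMEM, 10% FBS.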
ATXN2 expr inh = inhibitors of ATXN2 expression; HEK-293 ATXN2-luciferase reporter, luminescence, 24 h; Potency, µM (top dose mostly 57 µM), most hits filed as inhibitors; actives 0.72% (n = 360,000); AID 1745845; further: nearly all actives have a fitted effect of over 55% in size
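ATXN2-luciferase reporter cells (luciferase flanked by upstream and downstream ATXN2 gene portions) were treated 24 h at 37 °C with compounds at up to 57 uM. SteadyGlo luminescence gave expression; GF-AFC fluorescence gave viability.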
ATXN viability = viability counter-screen for ATXN expression inhibitors | S2 cells (HEK-293 line with an ATXN2-luciferase reporter) viability, CellTiter-Fluor protease fluorescence, 24 h | Potency, µM (top dose mostly 56.7 µM), most hits filed as cytotoxic | actives 0.49% (n = 400,000) | AID 651635; further: nearly all actives have a fitted effect of over 40% in size
HT1080-NT tox = kills 2HG-producing HT-1080-NT fibrosarcoma cells; HT-1080-NT fibrosarcoma viability, CellTiter-Glo ATP luminescence, 48 h; Potency, µM (top dose mostly 46.1 µM), usual class: cytotoxic; actives 1.6% (n = 360,000);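 further: NT is the 2HG producing partner of a matched IDH1 knockdown line; nearly all actives have a fitted effect of over 55% in size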
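Toxicity toward the 2HG-producing NT line was scored as %Activity, normalised to DMSO and no-cell wells, from CellTiter-Glo luminescence after 48 hours' treatment.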
Of the large screens only hits and unclear results are named; the others gave an inactive call; ! = not active in a repeat. In the library only some 6.2% were active in any assay of this set; here they are far more common. The call rests on the fitted dose curve; in most records, active means well fitted curve in the direction sought with a large enough effect; inconclusive means small, poorly fitted or top-dose-only effect, or another doubt; inactive means no such curve, though single readings can be large; an effect the other way counts as inactive or inconclusive.

Cn1c(=O)c2c(nc(SCC(=O)N3CCCCCC3)n2C)n(C)c1=O	KB-V1 MDR tox 14.6µM
Cc1nc(NC(=O)c2ccccc2)sc1Cc1ccc2c(c1)OCO2	KB-V1 MDR tox inconclusive, HT1080 IDH1KD tx inconclusive, KB-3-1 tox inconclusive, HT1080-NT tox inconclusive
CCc1nc(SCC(=O)N2c3ccccc3CC2C)c2c(C)c(C)sc2n1 (configuration not stated)	HT1080 IDH1KD tx inconclusive, ATXN2 expr inh inconclusive, HT1080-NT tox 6.3µM
CCc1ccc2[nH]c(=O)c(CN(Cc3ccco3)C(=S)NCC3CCCO3)cc2c1 (configuration not stated)	none
C[C@H]1CN([C@@H](C)CO)S(=O)(=O)c2ccc(C#Cc3ccccn3)cc2O[C@@H]1CN(C)C(=O)C1CC1	HT1080-NT tox inconclusive
CCOc1ccccc1NC(=O)c1ccccc1N(C)S(C)(=O)=O	none
O=c1c2ccccc2nc(/C=C/c2ccc([N+](=O)[O-])o2)n1CCCO	KB-V1 MDR tox inconclusive, HT1080 IDH1KD tx 2.9µM, KB-3-1 tox 5.8µM, ATXN2 expr inh 4.5µM, HT1080-NT tox 2.9µM (no result: ATXN viability)
CCCCNCC(O)(c1ccc(Cl)cc1)c1ccc(Cl)cc1	HT1080 IDH1KD tx 18.4µM, ATXN2 expr inh inconclusive, ATXN viability inconclusive, HT1080-NT tox inconclusive
CN1CCN(C(=O)CCS(=O)(=O)c2cc3c(cc2Cl)NC(=O)CO3)CC1	none
Cc1c(C(=O)NC(=S)Nc2ccccc2N2CCCC2)cccc1[N+](=O)[O-]	KB-V1 MDR tox 13µM
Cc1ccccc1NS(=O)(=O)c1ccc(C(=O)NNC(=O)c2ccccc2O)cc1	HT1080 IDH1KD tx inconclusive, KB-3-1 tox inconclusive, ATXN2 expr inh inconclusive, ATXN viability inconclusive
O=C1C=CC(=O)N1c1ccc(O)cc1	KB-V1 MDR tox inconclusive (no result: ATXN2 expr inh)
COCCNc1nc(NCC2CCCCC2)c2sc(-c3ccccc3)cc2n1	KB-V1 MDR tox inconclusive, HT1080 IDH1KD tx 18.4µM, KB-3-1 tox inconclusive, ATXN2 expr inh 35.5µM, ATXN viability 17.8µM, HT1080-NT tox 18.4µM
Cc1ccc(NC2=CC(=O)CC(c3ccccc3)C2)cc1 (configuration not stated)	KB-V1 MDR tox inconclusive, HT1080 IDH1KD tx 2.91µM, KB-3-1 tox inconclusive, HT1080-NT tox 2.91µM
C#CCNC(=O)C[C@@H]1C[C@@]2(C(=O)OC)CCCCC=C2N(CCCCCCCC)C1=O	KB-V1 MDR tox inconclusive, HT1080 IDH1KD tx inconclusive, ATXN viability inconclusive
CNC(=O)c1c(NC(=O)c2nc(SCc3ccc(C)cc3)ncc2Cl)sc2c1CCCC2	none (no result: HT1080 IDH1KD tx, HT1080-NT tox)
CCCCCCSc1ccc(-c2nc3ccc(Cl)cn3c2NCCCC)cc1OC	none
CCc1ccc2c(c1)c(=O)c(S(=O)(=O)c1ccc(F)cc1)cn2CC(=O)Nc1ccccc1OC	none (no result: HT1080 IDH1KD tx, HT1080-NT tox)
Cc1sc2nc(C(C)C)nc(SCC(=O)N3c4ccccc4CC3C)c2c1C (configuration not stated)	KB-V1 MDR tox 18µM
CCOc1ccc(-c2cc(C(=O)N3CCN(c4ccccn4)CC3)c3ccccc3n2)cc1	KB-V1 MDR tox inconclusive, HT1080 IDH1KD tx inconclusive, KB-3-1 tox 4.1µM!, HT1080-NT tox inconclusive
O=C1N/C(=C\c2ccc(N3CCOCC3)c(F)c2)C(=O)N1Cc1ccccc1	HT1080 IDH1KD tx 18µM, ATXN2 expr inh inconclusive, ATXN viability inconclusive, HT1080-NT tox inconclusive
CCOc1ccc(C(CN2CCOCC2)C(C)=O)cc1OC (configuration not stated)	KB-V1 MDR tox inconclusive, HT1080 IDH1KD tx 10µM, KB-3-1 tox inconclusive, ATXN2 expr inh inconclusive, HT1080-NT tox 21µM
CC(C)c1ccc2oc(-c3ccc(Cl)c(NC(=O)c4cccs4)c3)nc2c1	KB-V1 MDR tox inconclusive, KB-3-1 tox inconclusive (no result: HT1080 IDH1KD tx, HT1080-NT tox)
CCN1C[C@@H]2[C@@H]3C(=O)N(Cc4ccccc4)C(=O)[C@@H]3[C@](CC)(C1=O)N2C(=O)c1ccc(Cl)c(Cl)c1	ATXN2 expr inh inconclusive
CCC(C)Sc1cccc(-c2nc3ccc(Cl)cn3c2NCc2ccccc2)c1 (configuration not stated)	KB-V1 MDR tox inconclusive, HT1080 IDH1KD tx inconclusive, HT1080-NT tox inconclusive
COc1cc(CNc2ccc(O)cc2)cc(Br)c1OCc1ccccc1	HT1080-NT tox inconclusive (no result: ATXN2 expr inh)
CCOc1ccc(-c2nn(-c3ccccc3)cc2C2NC(=O)NC(C)=C2C(=O)OC(C)C)cc1 (configuration not stated)	KB-3-1 tox inconclusive, ATXN2 expr inh inconclusive (no result: HT1080 IDH1KD tx, HT1080-NT tox)
O=C(/C=C/c1ccccc1)c1cc(Br)ccc(=O)c1O	KB-V1 MDR tox inconclusive, HT1080 IDH1KD tx inconclusive, KB-3-1 tox 11.6µM, ATXN2 expr inh 20µM, ATXN viability inconclusive, HT1080-NT tox 18.4µM
Cn1c(=O)c(/C=C/c2ccc(F)cc2)nc2ccccc21	KB-V1 MDR tox inconclusive, KB-3-1 tox inconclusive (no result: ATXN viability)
O=C(CSc1ccccc1F)NCCN1C(=O)CSC1=O	none
CC(=O)Nc1ccc(S(=O)(=O)N2CCC(n3c(C(F)(F)F)nc4cccnc43)CC2)cc1	none (no result: HT1080 IDH1KD tx, HT1080-NT tox)
CN(C)CC(C(=O)c1ccccc1)c1ccccc1 (configuration not stated)	KB-V1 MDR tox inconclusive, HT1080 IDH1KD tx 13µM, KB-3-1 tox inconclusive, ATXN2 expr inh 22µM (no result: ATXN viability)
CCC(=O)N1CCc2cc(Br)cc(S(=O)(=O)N3CCC(C(=O)Nc4ccccc4CC)CC3)c21	none (no result: HT1080 IDH1KD tx, HT1080-NT tox)
O=C(NCc1ccc2c(c1)CCN2C(=O)c1ccccc1)c1cc2ccccc2[nH]1	none (no result: HT1080 IDH1KD tx, ATXN2 expr inh, ATXN viability, HT1080-NT tox)
O=C(CNc1ccccc1)N/N=C/c1c(O)ccc2ccccc12	HT1080 IDH1KD tx 12µM, KB-3-1 tox 16µM, ATXN2 expr inh 7.1µM, HT1080-NT tox 10µM
COc1ccc2nc(Sc3c([N+](=O)[O-])nc(C)n3Cc3ccccc3)[nH]c2c1	HT1080 IDH1KD tx 20.6µM, KB-3-1 tox inconclusive, ATXN viability inconclusive, HT1080-NT tox inconclusive
CC(C)(C)NC1=NCCNC(c2ccccc2)=C1	KB-3-1 tox inconclusive (no result: ATXN2 expr inh)
CCOC(=O)c1cc2occc2n1CC(=O)N1CCCc2ccccc21	KB-V1 MDR tox 16µM
COc1ccc(NC(=S)NN(C)C(=S)Nc2ccc(OC)cc2)cc1	KB-V1 MDR tox inconclusive, HT1080 IDH1KD tx 1.3µM, KB-3-1 tox inconclusive, HT1080-NT tox 1.5µM
Oc1ccc(CNc2ccccc2)c2cccnc12	HT1080 IDH1KD tx inconclusive, KB-3-1 tox inconclusive, HT1080-NT tox 5.8µM
NC(CCc1ccccc1)c1csc(NC(=O)NCCc2ccccc2)n1 (configuration not stated)	KB-V1 MDR tox inconclusive, HT1080 IDH1KD tx 16.4µM, KB-3-1 tox inconclusive, HT1080-NT tox 16.4µM
O=C(CSC1=NNC(c2ccccn2)S1)Nc1ccc(C(F)(F)F)cc1 (configuration not stated)	HT1080 IDH1KD tx 4.1µM, KB-3-1 tox inconclusive, ATXN2 expr inh inconclusive, HT1080-NT tox 15µM
O=C(CSc1nc2ccccc2c(=O)n1Cc1ccco1)N1CCCCCC1	KB-V1 MDR tox 18.4µM, HT1080 IDH1KD tx inconclusive, KB-3-1 tox inconclusive
C=CCc1cccc(/C=N/NC(=O)c2ccccc2OC)c1O	HT1080 IDH1KD tx 16µM, ATXN2 expr inh inconclusive, HT1080-NT tox inconclusive
COc1ccc(NS(=O)(=O)c2ccc(NC(=S)NC(=O)C(C)C)cc2)cc1	none
O=c1oc(-c2ccccc2)nc2sc3c(c12)CCC3	ATXN viability inconclusive (no result: ATXN2 expr inh)
